Source: PubChem
Hits are enriched below; roughly 3% of the tested compounds scored in any of these assays.
KKLEB tox: cytotoxicity in KKLEB CF airway cells, primary screen, cytotoxicity control for CF NF-kB inhibitor project, cell-based, uHTS, fluorescence assay plates | 0.36% of 360,000 active | activity change (cytotoxicity), % at 5 µM | KKLEB CF airway cells viability, ATPlite luminescence, overnight; active compounds read low; cells stimulated with P. aeruginosa culture filtrate;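 active = corrected activity change at or below -50% at 5 µM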
CF NFkB inh: inhibitors of PAF-induced NF-kB signaling, primary screen, cell-based, GFP fluorescence, uHTS; KKLEB NF-kB-GFP reporter, GFP fluorescence overnight; 0.86% of 360,000 active; inhibition, % at 5 µM;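 active = at least 50% inhibition at 5 µM, scaled per plate between neutral and stimulator controls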;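 note: PAF is a Pseudomonas aeruginosa culture filtrate used as stimulus; plate controls were PAF-stimulated DMSO wells for no effect and unstimulated DMSO wells for full effect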
HIF-2a block: HIF-2a reporter inhibitors, primary screen, luminescence, 786-0 RCC cells; 0.72% of 360,000 active; inhibition, % at 18.8 µM; AID 624352, 2012; 786-0 RCC cells HIF-2a reporter, luciferase luminescence, overnight;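 active = inhibition of the luminescence signal of 40% or more relative to plate controls, in a single-dose primary screen at 18.75 µM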
ABHD5 PLIN5 PPI: ABHD5-PLIN5 interaction inhibitors, primary screen, cell lysate, split luciferase complementation, luminescence; AID 602281, 2012; 0.78% of 360,000 active; Split G. princeps luciferase complementation, 4 h; inhibition, % at 4 µM;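 active = inhibition above the mean inhibition across every tested compound plus 3 SD, cut at about 22% in these data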;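 note: 0% = DMSO only wells and the 100% control is not disclosed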
MITF TRPM1 inh: inhibitors of MITF-dependent TRPM1 promoter reporter, primary screen, cell-based, SK-MEL-5, single point, luciferase; inhibition, % at 12.5 µM; 0.83% of 330,000 active; SK-MEL-5 TRPM1 promoter luciferase, 24 h;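 active = mean inhibition across replicates of 60% or more, whatever share of single replicates reaches that level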
Peg3 promoter: Peg3 promoter-driven luciferase inhibitors, primary screen, cell-based, HeLa, luciferase luminescence; 1.7% of 360,000 active; inhibition, % at 20 µM; AID 588405, 2011; HeLa PEG-Prom luciferase reporter, overnight;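 active = inhibition of at least 50% at 20 µM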
ABHD5-PLIN5 conf: ABHD5-PLIN5 interaction inhibitors, confirmation, biochemical, luminescence. 67% of 2,200 active. shares compounds with ABHD5 PLIN5 PPI. inhibition, % at 4 µM. AID 651612, 2012; in the data active = inhibition above about 23%;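 note: 0% = DMSO vehicle wells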
HNF4 counter: HNF4 dimerization inhibitors, counter-screen for ABHD5-PLIN5 interaction inhibitor project, biochemical, split-luciferase complementation, luminescence; shares compounds with ABHD5 PLIN5 PPI; inhibition, % at 4 µM; 77% of 2,200 active; AID 651674, 2012;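 active = mean inhibition across replicate wells exceeding the computed hit threshold, cut at about 13% in these data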;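 note: light from luciferase halves that rejoin when HNF4 fusion proteins dimerize; 0% = DMSO only wells and the 100% control is not given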
Mdm2 MdmX conf: retested Mdm2-MdmX interaction blockers, confirmation, cell-based, luminescence, single concentration, set 2. inhibition, % at 8 µM. 99% of 740 active. AID 504601, 2011. shares compounds with HIF-2a block. SaOS-2 split-luciferase Mdm2/MdmX complementation;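 active = mean inhibition of the luminescence signal across two replicates at or above 26 percent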
Target sequence (O15151 whole entry, looked up): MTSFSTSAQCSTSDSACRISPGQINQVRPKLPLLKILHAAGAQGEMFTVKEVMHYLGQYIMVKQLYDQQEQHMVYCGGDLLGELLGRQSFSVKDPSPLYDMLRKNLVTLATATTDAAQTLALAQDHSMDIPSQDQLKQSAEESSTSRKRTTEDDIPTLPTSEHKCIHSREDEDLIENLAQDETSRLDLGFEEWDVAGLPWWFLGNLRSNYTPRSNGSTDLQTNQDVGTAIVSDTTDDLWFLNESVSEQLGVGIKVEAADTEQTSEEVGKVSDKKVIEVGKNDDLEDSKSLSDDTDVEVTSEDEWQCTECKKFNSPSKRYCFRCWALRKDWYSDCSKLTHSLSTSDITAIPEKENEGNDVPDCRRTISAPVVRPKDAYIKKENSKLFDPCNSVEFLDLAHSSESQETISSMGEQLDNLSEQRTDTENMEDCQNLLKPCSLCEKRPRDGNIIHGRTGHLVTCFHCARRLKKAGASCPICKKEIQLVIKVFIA
Target sequence (Q00987 whole entry, looked up): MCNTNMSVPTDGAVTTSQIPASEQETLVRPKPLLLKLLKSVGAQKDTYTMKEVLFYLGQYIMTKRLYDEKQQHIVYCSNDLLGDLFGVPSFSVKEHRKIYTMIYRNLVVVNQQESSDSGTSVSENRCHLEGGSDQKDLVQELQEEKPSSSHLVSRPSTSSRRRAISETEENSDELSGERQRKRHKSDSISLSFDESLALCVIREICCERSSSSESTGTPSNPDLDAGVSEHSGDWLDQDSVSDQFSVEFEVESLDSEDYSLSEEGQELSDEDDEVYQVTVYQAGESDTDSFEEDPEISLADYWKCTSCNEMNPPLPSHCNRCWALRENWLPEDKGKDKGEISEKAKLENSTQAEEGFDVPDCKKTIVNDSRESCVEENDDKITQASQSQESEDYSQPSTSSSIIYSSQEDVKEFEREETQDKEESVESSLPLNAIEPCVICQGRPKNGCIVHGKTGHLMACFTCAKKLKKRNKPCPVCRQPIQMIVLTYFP
HIF-2a conf: HIF-2a reporter inhibitor retest, confirmation, luminescence, 786-0 RCC cells. HIF-2a luciferase reporter luminescence, overnight. 56% of 1,800 active. inhibition, % at 18.8 µM. shares compounds with HIF-2a block;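 active = mean inhibition across four replicates of at least 40 percent at the single tested concentration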
HIF-1a cs: HIF-1a luciferase reporter signal reduction – MiaPaCa-2 cells, single concentration, counter-screen for HIF-2a inhibitor project, confirmation; MiaPaCa-2 HIF-1a luciferase reporter, desferoxamine, overnight; shares compounds with HIF-2a block; 72% of 1,800 active; inhibition, % at 18.8 µM;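 active = mean inhibition of the reporter signal across four replicates at the single tested dose of 50% or more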
An asterisk follows results filed as active; / = not tested or not shown.

SMILES	KKLEB tox	CF NFkB inh	HIF-2a block	ABHD5 PLIN5 PPI	MITF TRPM1 inh	Peg3 promoter	ABHD5-PLIN5 conf	HNF4 counter	HIF-2a conf	HIF-1a cs	others
O=C(c1ccc(Br)cc1)C(CN1CCOCC1)c1ccccc1 (stereo not given)	-64*	62*	70*	29*	40	50	52*	94*	-10	-31
CCOC(=O)C1=CCN(S(=O)(=O)c2ccc(Cl)cc2)C1c1ccccc1 (stereo not given)	-21	8	4	-4	/	15	/	/	/	/
COc1ncnc2c1ncn2CCCN1CCN(Cc2ccc(C)cc2)CC1	1	2	10	13	/	9	/	/	/	/
CC(=O)c1ccc(-n2c(CCC(=O)O)ccc2-c2cccs2)cc1	-3	6	-87	32*	3	-158	5	49*	/	/
COC(=O)CCS(=O)(=O)c1nc(-c2ccccc2)cc(C(F)(F)F)n1	-60*	87*	88*	51*	94*	107*	85*	105*	99*	107*	Mdm2 MdmX conf=103*
C#CCN(C[C@@H]1[C@@H](OC(=O)Nc2cccs2)[C@@H](OC(=O)Nc2cccs2)Cn2c(=O)ccc(=O)n21)S(=O)(=O)c1ccc(C)cc1	-60*	81*	97*	61*	/	96*	87*	50*	96*	108*
COc1ccc(OCc2n(CC(=O)OC3CC(C)CCC3C(C)C)c3ccccc3[n+]2C)cc1 (stereo not given)	-53*	64*	95*	39*	82*	100*	14	9	-5	103*	Mdm2 MdmX conf=102*
COCCn1c(=N)c(C(=O)NCc2ccco2)cc2c(=O)n3ccccc3nc21	0	-12	10	25*	14	10	7	33*	/	/
CSC(=Nc1ccccc1)N=C(SCc1ccccc1)N(C)C	-11	37	83*	81*	116*	96*	96*	57*	74*	107*
Cc1c(-c2ccc(OCCN3CCCCC3)cc2)c(=O)oc2ccc3ccccc3c12	-10	0	6	2	/	6	/	/	/	/
CCCNC(=O)c1nnsc1S(=O)c1ccc(Cl)cc1 (stereo not given)	-5	84*	44*	75*	67*	104*	96*	108*	25	99*
COC(C/C=C/C(=O)COCc1ccccc1)OC	-7	10	-8	24*	0	-4	46*	43*	/	/
C[C@]12C=CC(=O)C=C1CCC1C2CC[C@@]2(C)C1CCC21OCCO1 (stereo not given in full)	0	1	15	10	8	10	/	/	/	/
CCNC(=S)Nc1nc2c(cc1C(=O)OCC)CCCC2	-5	4	-71	-5	-4	-79	/	/	/	/
S=C(N/N=C/c1cccc2ccccc12)Nc1cccc(Cl)c1	-4	-10	-15	3	-8	0	/	/	/	/
CC1=CC(C)(C)Nc2ccc(OC(=O)c3cccnc3)cc21	-9	38	75*	78*	-2	57*	97*	72*	86*	94*
CCN(CC)S(=O)(=O)c1ccc(OC)c(NC(=O)CSc2cc(Cl)ccc2Cl)c1	1	15	23	-2	6	26	/	/	/	/
O=C(/C=C/c1ccc2c(c1)OCCO2)c1ccccc1	-15	17	-254	27*	-84	-280	56*	43*	/	/
CC(C)CNC(=O)c1cccc(NC(=O)C(C)C)c1	4	-8	8	-5	-1	22	/	/	/	/
COCC(=O)N1CCC(Oc2ccc(C(=O)N[C@H](C(=O)OC)C(C)C)cc2)CC1	3	-1	7	2	2	5	/	/	/	/
COc1cc(C=CC(=O)c2ccccc2)cc(OC)c1OC	-7	34	37*	48*	/	98*	68*	50*	34	95*
Cc1cc(C)c(C(CC(=O)c2cccs2)C(C#N)C#N)c(C)c1 (stereo not given)	-54*	61*	76*	24*	-39	-12	64*	41*	-39	102*
O=C(CSc1nnc(-c2ccncc2)o1)Nc1cc(F)ccc1F	15	-4	-166	-13	-59	-236	/	/	/	/
C#CCN(C[C@H]1[C@H](OC(=O)Nc2cccs2)[C@H](OC(=O)Nc2cccs2)C[C@H]2C(=O)N(c3ccccc3)C(=O)[C@@H]12)S(=O)(=O)c1ccc(C)cc1	-2	11	2	9	/	8	/	/	/	/
N#C/C(=C\c1ccc(N2CCOCC2)cc1)c1ccccc1	3	-26	-242	9	-144	-248	/	/	/	/
C=C1C(=O)OC2C=C(CO)C3OC3C3OC3(C)CC(OC(=O)/C(=C/C)COC(C)=O)C12 (stereo not given)	-92*	82*	85*	52*	84*	106*	73*	82*	93*	107*
COC(=O)c1cc(=O)n(-c2ccc(F)cc2)c(=Nc2ccc(F)cc2)s1	-15	18	53*	40*	16	93*	71*	49*	66*	91*
Nc1ccc(-c2nc3ccc(N)cc3s2)cc1	-6	-34	-13	4	-2	-50	/	/	/	/
